Compound activity from PubChem BioAssay.
ELG1 genotoxic = genotoxicity induction in ELG1-luciferase HEK293T cells | actives 1.3% (n = 330,000) | Potency, µM (highest dose often 46 µM), for the others: top-dose activity change, positive = activation, most hits filed as activators | AID 504466 | HEK293T ELG1-luciferase reporter, luminescence, 16 h; note: % of control where 0% means no effect; nearly all actives have a fitted effect of over 60% in size
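Cells (2,000/well) expressing the ELG1-luciferase fusion are dosed by pin tool and kept 16 hr at 37 °C, 5% CO2. Signal comes from ONE-Glo luciferase reagent after 30 min at room temperature.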
SMN2 splice up = enhancers of SMN2 splice variant expression | HEK293 SMN2-luciferase splicing reporter, luminescence, 30-36 h | Potency, µM (series often up to 46.1 µM), for inactives: at the top dose activity change, positive = activation, most hits filed as activators | actives 2.8% (n = 210,000) | AID 1458; note: % of control where 0% means no effect; nearly all actives have a fitted effect of over 55% in size
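qHTS luciferase splicing reporter: luminescence rises when SMN2 exon 7 is included in transfected HEK293 cells. Compound exposure lasted 30-36 h at 37C, with 4.5 mM final sodium butyrate as control, followed by a ONE-Glo read.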
Rab9 prom act = Rab9 promoter activation; Huh7 Rab9 promoter-luciferase reporter, luminescence, 24 h; Potency, µM (series often up to 9.22 µM), for the others: at the highest dose activation, negative = inhibition, actives largely listed as activators; actives 2.8% (n = 320,000); AID 485297; note: % of control where 0% means no effect; nearly all actives have a fitted effect of over 60% in size
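Stable Rab9-luc Huh7, 1500 cells/well, 2 h settle; cmpd in DMSO, 24 h, 37 °C/5% CO2; luciferase reagent 10 min RT; luminescence.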
NPC1 prom act = NPC1 promoter activation; actives 2.4% (n = 320,000); Huh7 NPC1 promoter luciferase reporter, 24 h; Potency, µM (top dose mostly 9.22 µM), inactives show at the top dose activation, actives largely listed as activators; note: % of control where 0% means no effect; nearly all actives have a fitted effect of over 60% in size
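Stable NPC1-promoter luciferase Huh7 line; cpd (DMSO) 24 h, 37 °C, 5% CO2; Amplite luciferase reagent 10 min RT; luminescence readout. qHTS format.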
ELG1 DNA repair = inhibitors of ELG1-dependent DNA repair in HEK293T cells; HEK293T ELG1-luciferase reporter, luminescence, 16 h; DNA damage induced by 5-fluorouridine; Potency, µM (doses to about 46.1 µM), for inactives: at the top dose activity change, negative = inhibition, actives largely listed as inhibitors; actives 2.3% (n = 330,000); AID 504467; note: % is set by controls: 0 for no effect and ±100 for the full control effect; nearly all actives have a fitted effect of over 55% in size
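5-Fluorouridine DNA damage + compound/DMSO, 2,000 cells/well, 16 h, 37 °C/5% CO2. ONE-Glo, 30 min RT, luminescence. Readout = decrease in reporter signal.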
FLuc counter = inhibits or activates purified firefly luciferase, miR-21 counter-screen | P08659 | purified FLuc, Km substrates, luminescence inhibition | Potency, µM (top dose mostly 57.5 µM), for the others: at the highest dose activity change, negative = inhibition, actives largely listed as inhibitors | actives 6.9% (n = 360,000) | AID 588342;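 note: plate controls were vehicle for no effect and reference inhibitor for full effect; nearly all actives have a fitted effect of over 55% in size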
Target sequence (P08659 whole entry, looked up): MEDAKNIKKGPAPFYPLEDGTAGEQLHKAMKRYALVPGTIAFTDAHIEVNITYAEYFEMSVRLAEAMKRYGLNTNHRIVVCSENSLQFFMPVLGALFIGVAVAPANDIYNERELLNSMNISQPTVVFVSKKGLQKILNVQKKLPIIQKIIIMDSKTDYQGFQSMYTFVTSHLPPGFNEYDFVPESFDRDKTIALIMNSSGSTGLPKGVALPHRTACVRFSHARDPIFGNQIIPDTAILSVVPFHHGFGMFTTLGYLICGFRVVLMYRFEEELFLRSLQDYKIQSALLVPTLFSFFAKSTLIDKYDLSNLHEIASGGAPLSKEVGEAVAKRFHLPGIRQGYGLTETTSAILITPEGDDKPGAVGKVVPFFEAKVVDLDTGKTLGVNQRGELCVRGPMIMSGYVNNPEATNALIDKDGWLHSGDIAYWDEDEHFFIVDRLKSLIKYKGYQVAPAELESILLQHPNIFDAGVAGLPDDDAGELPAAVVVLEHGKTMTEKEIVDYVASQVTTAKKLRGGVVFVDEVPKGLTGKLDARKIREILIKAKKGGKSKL
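Purified P. pyralis luciferase, 10 nM final, with Km-level 10 uM D-luciferin and 10 uM ATP in 50 mM Tris acetate pH 7.5, 10 mM Mg acetate, 0.01% Tween-20, 0.05% BSA; 6-point qHTS titration about 60 µM downward; luminescence read.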
Numbers without * were called inactive; u = inconclusive; x = not tested or not shown; [ ] = dose if it differs, or a comment. Rows were chosen to be rich in hits. Some 9.3% of all compounds tested hit in one or more screens of this group. Calls come from the whole dose curve; as a rule, active = well fitted curve in the direction sought with a large enough effect; inconclusive = small, poorly fitted or top-dose-only effect, or another doubt; inactive = no such curve, though single readings can be large; an effect the other way counts as inactive or inconclusive. Potency is the fitted concentration of half-maximal effect.

SMILES	ELG1 genotoxic	SMN2 splice up	Rab9 prom act	NPC1 prom act	ELG1 DNA repair	FLuc counter
O=C(CCCOc1ccc(Cl)cc1Cl)Nc1ccccc1C(=O)O	17%	x	3.5µM*	2.5µM*	u	8.5µM*
Cc1nn(-c2ccccc2)c(Cl)c1/C=N/NC(=O)OC(C)(C)C	9%	18µM*	2µM*	2.8µM*	u	15µM*
N#Cc1cccc(-c2nc3cnc(Nc4ccccc4)nc3n(C[C@H]3CCCO3)c2=O)c1	x	1%	x	x	x	x
O=C(CNC(=O)c1ccc2c(c1)OCCO2)N/N=C/c1ccc(Cl)cc1	-1%	-1%	-2%	-2%	6%	u
CC(C)(C)n1cnc2cc(NCc3ccc(Br)cc3)ccc21	u	x	2µM*	3.5µM*	u	6.7µM*
Cc1ccccc1OCC(=O)O/N=C(\N)Cc1cccs1	-2%	-24%	1%	13%	u	12µM*
Cn1cccc1/C=C1\CCC/C(=C\c2cccn2C)C1=O	1.8µM*	u	0.89µM*	1.3µM*	u	6µM*
Cc1[nH]c2ccccc2c1/C=N/Nc1nncn1N	u	20%	u	6%	u	2.1µM*
CN(CCC#N)C(=O)CC(Cc1ccccc1)C1CCOC(C)(C)C1 (stereo unspecified)	-5%	x	10%	6%	u	0%
O=C1c2ccccc2C(=O)N1CCc1nc2ccccc2c(=O)n1Cc1ccco1	-10%	-3%	-1%	1%	21µM*	3%
N[C@@H](CSS(=O)(=O)O)C(=O)O	x	3%	x	x	x	x
CCCCOc1ccc(N(CC(=O)NCCOC)C(=O)CCC(=O)Nc2ccccn2)cc1	0%	x	0%	0%	1%	5%
O=C(CCCC(=O)c1ccccc1)NCCc1ccccc1	1%	x	-3%	-3%	9%	-13%
CCOC(=O)c1c(-c2ccccc2)csc1NC(=O)c1cc(-c2ccc(Br)cc2)on1	x	17%	x	x	x	-13%
Cc1ccc(OCc2nnc(-c3ccccc3)o2)cc1	x	25%	x	x	x	17µM*
COc1cc(NC(=O)c2ccc(N)nc2)cc(C(=O)Nc2cccc(C(F)(F)F)c2)c1	7%	x	3%	2%	u	7.6µM*
CC1(C)C=Cc2cc3ccc(=O)oc3cc2O1	u	14µM*	u	u	u	11µM*
Cn1cc(Cl)c(-c2nc3ccccc3[nH]2)n1	10µM*	16µM*	3.5µM*	2.5µM*	u	17µM*
CN(Cc1nc(-c2cccc(Cl)c2)no1)C1CCOCC1	u	x	2µM*	u	u	u
COc1ccccc1C(=O)CSc1nccn1C	9%	x	27%	23%	u	u
Cc1cccc2c1-c1sc(C(=O)NCCc3ccc(Cl)cc3)cc1CO2	x	-8%	x	x	x	-11%
CC(=O)NC(=S)Nc1sc2c(c1C#N)CCCCC2	2.1µM*	x	1.4µM*	2.5µM*	u	1.5µM*
O=C(OCC(=O)C12CC3CC(CC(C3)C1)C2)c1ccc(O)cc1O	23µM*	x	18%	6%	29%	19µM*
CCOC(=O)c1ccc(NC(=O)CCCn2nc(C)c3sc4ccccc4c3c2=O)cc1	x	x	x	x	x	-8%
CCN1CCN(c2ccc(NC(=O)CCc3c(C)nc4c(-c5ccc(F)cc5)c(C)nn4c3C)cc2)CC1	11%	-21%	1%	-8%	u	-4%
SMILES	ELG1 genotoxic	SMN2 splice up	Rab9 prom act	NPC1 prom act	ELG1 DNA repair	FLuc counter
Cc1ccc(Nc2nc(CSc3n[nH]c(N)n3)cs2)cc1	u	x	2.2µM*	1.1µM*	u	1.3µM*
O=C(NCc1ccccc1Cl)c1ccc2nc(Cc3ccccc3)oc2c1	x	x	x	x	x	-2%
Cc1cc2c(cc3c(SCc4ccccc4Cl)nnc(C)n32)o1	x	x	x	x	x	13µM*
CC(C)(C)NC(=O)c1ccc(C(=O)NC(C)(C)C)cc1	1%	x	-14%	3%	-6%	1%
CC(C)(C)C(=O)NNC(=O)CCCOc1ccc(Cl)cc1Cl	1%	-13%	3%	-2%	-3%	-7%
CCn1c(CC(=O)Nc2ccc(C)cc2)n[nH]c1=S	-4%	0%	2%	-2%	-4%	-4%
Cc1sc2ncn(CC(=O)OC(C)C(=O)NC(C)(C)C)c(=O)c2c1C (stereo unspecified)	-9%	-2%	-3%	-1%	11%	0%
CCOC(=O)N1CCN(S(=O)(=O)c2ccc(C(=O)Nc3nnc(CC)o3)cc2)CC1	-2%	3.5µM*	-4%	-4%	4%	16%
O=C(Nc1ccccn1)C1CCN(S(=O)(=O)c2cccc3nonc23)CC1	1%	-20%	2%	-4%	u	2%
Cc1nccc(-c2cc(-c3ccc(Cl)cc3Cl)no2)n1	u	x	1.1µM*	1.4µM*	u	2.4µM*
Cc1cc(C)nc(N2CCCC(C(=O)Nc3ccc4nc(C)c(C)nc4c3)C2)n1 (stereo unspecified)	-6%	-12%	0%	-4%	12µM*	0%
CN(C)c1ccc(NC(=O)c2sc(SCC(=O)Nc3ccc(Br)cc3)nc2N)cc1	9%	-18%	14%	-3%	6%	-17%
Cc1cccc(NC(=O)c2ccc(N3C(=O)C4C5C=CC(C6CC56)C4C3=O)cc2)c1 (stereo unspecified)	-1%	x	-4%	-10%	8.2µM*	u
COc1cccc(/C=N/NC(=O)COc2cccc3cccnc23)c1O	3%	-23%	-25%	-8%	u	12µM*
COc1ccc(C(C(=O)NC(C)(C)C)N(CCc2ccc(OC)c(OC)c2)C(=O)CCC(=O)Nc2cc(C)on2)cc1 (stereo unspecified)	6%	x	-2%	0%	-13%	0%
Cc1ccc(OCC(=O)Nc2cc3nn(-c4ccccc4)nc3cc2C)cc1	x	13%	x	x	x	1%
Cn1c(=O)c2c(SCc3ccccc3)nc(C3CC3)nc2n(C)c1=O	4%	x	9%	-1%	20%	-1%
Fc1cccc(Cl)c1CNc1ccc(N2CCCC2)cc1	6%	-12%	17%	14%	u	9.5µM*
CC(C)NC(=O)c1ccc2c(c1)S(=O)(=O)c1ccccc1C2=O	-3%	6%	-9%	0%	-13%	1%
N/C(=N\OC(=O)c1cccs1)c1ccccc1	u	u	u	u	u	0.67µM*
CC1Oc2ccccc2C=C1/C=N/Nc1ccc(C(=O)O)cc1 (stereo unspecified)	1.2µM*	x	u	u	u	0.54µM*
C/C(N)=C(/C#N)C(=O)CSc1ccc2c(c1)OCCO2	u	13µM*	2.8µM*	3.2µM*	u	12µM*
Oc1cc2c(cc1O)[C@@H](c1ccccc1)CNCC2	-2%	-29%	-3%	0%	11%	4.8µM*
